This note sets out measurements from PubChem BioAssay (NCATS).

SMILES strings stand for the structures. Where “and” joins values, the source holds several entries; their conditions need not be identical. Equal entries are not always repeated. Inconclusive results are not listed. Entries that show only a call come without a potency. The source holds several records for some structures; these can differ, active in one and inactive in another. Calls of active or inactive are those of the source. Calls come from the whole dose curve; as a rule, active = well fitted curve in the direction sought with a large enough effect; inconclusive = small, poorly fitted or top-dose-only effect, or another doubt; inactive = no such curve, though single readings can be large; an effect the other way counts as inactive or inconclusive.
Potency is the fitted concentration of half-maximal effect.

Chain of Glutathione peroxidase 1 (Homo sapiens) (P07203 whole entry, looked up): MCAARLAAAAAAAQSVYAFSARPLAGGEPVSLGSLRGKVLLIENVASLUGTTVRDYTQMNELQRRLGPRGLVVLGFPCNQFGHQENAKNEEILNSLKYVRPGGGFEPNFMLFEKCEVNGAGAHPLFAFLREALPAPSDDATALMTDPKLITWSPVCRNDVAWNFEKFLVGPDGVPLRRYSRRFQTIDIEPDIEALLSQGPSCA

Tested on in one test: not listed separately
In words: Primary qHTS for inhibitors of nuclear receptor binding SET domain protein 2 (NSD2) in an RCH-ACV wild type WT cells (2C) (AID 1645877). Note: nearly all actives have a fitted effect of over 70% in size. The following applies: RCH-ACV (leukaemia line) NSD2 WT (2C) viability, CellTiter-Glo, 72 h; series mostly up to 44.9 µM. A general note: qHTS replaces the single test concentration by a dilution series.
In the case of `C[N+]1(CC2COC(c3ccccc3)(C3CCCCC3)O2)CCCCC1` (stereo not drawn), the Potency is 21.1 µM (active).

Turning to `CNCCc1ccccn1`, the Potency result was “inactive”.

For `CN(Cc1ccc(C(C)(C)C)cc1)Cc1cccc2ccccc12`, the Potency entry is “inactive”.

Take `CC(C)[C@@H]1CC[C@@H](C)CC1=O`: the Potency entry was “inactive”.

As for `NC(=O)C1(N2CCCCC2)CCN(CCCC(=O)c2ccc(F)cc2)CC1`, the Potency result was “inactive”.

For `O[C@@H](c1cc(C(F)(F)F)nc2c(C(F)(F)F)cccc12)[C@H]1CCCCN1`, the Potency was 7.5 µM (active).

Regarding `CN(C)CCOC(=O)C(c1ccccc1)C1(O)CCCC1` (stereo not drawn), the Potency result was “inactive”.

In the case of `Nc1nc(Cl)nc2c1ncn2[C@@H]1O[C@H](CO)[C@@H](O)[C@@H]1F`, the Potency was 8.4 nM (active) and 37.2 nM (active).

On to `C[C@@]12C(=O)OC(=O)[C@]1(C)C1CCC2O1`, for which the Potency was 2.66 µM (active).

In the case of `CC(CNC1CCCCC1)OC(=O)c1ccccc1` (stereo not drawn), the Potency entry is “inactive”.

Turning to `OC1C(O)C(O)C(O)C(O)C1O` (stereo not drawn), the Potency entry is “inactive”.

Turning to `O=S(=O)(O)c1ccc(O)cc1`, the Potency entry is “inactive”.

As to `Nc1nc(-c2ccccc2)c(Br)c(=O)[nH]1`, the Potency entry is “inactive”.

Take `CCCCCCCCCCCCCCCC(=O)O`: the Potency result was “inactive”.

As to `CC(=O)OCC(=O)[C@H]1CC[C@H]2[C@@H]3CCC4=CC(=O)CC[C@]4(C)[C@H]3CC[C@]12C`, the Potency entry was “inactive”.

In the case of `CCCCC(CC)COC(=O)/C=C/c1ccc(OC)cc1` (stereo not drawn), the Potency result was “inactive”.

With `CCCCCCCCCCCCCCCCO`, the Potency entry was “inactive”.

As to `Cc1ccc(-c2ncc(Cl)cc2-c2ccc(S(C)(=O)=O)cc2)cn1`, the Potency entry was “inactive”.

With `CC(=O)O[C@]1(C(C)=O)CC[C@H]2[C@@H]3C=C(C)C4=CC(=O)CC[C@]4(C)[C@H]3CC[C@@]21C`, the Potency result was “inactive”.

In the case of `COc1ccc(CN(CCN(C)C)c2ncccn2)cc1`, the Potency result was “inactive”.

`CC(=O)Nc1ccc(OC(=O)c2ccccc2OC(C)=O)cc1`: the Potency entry is “inactive”.

Regarding `NS(=O)(=O)c1ccc(Cl)c(S(N)(=O)=O)c1`, the Potency entry was “inactive”.

In the case of `COc1cc([C@H]2Oc3cc([C@H]4Oc5cc(O)cc(O)c5C(=O)[C@@H]4O)ccc3O[C@@H]2CO)ccc1O`, the Potency result is “inactive and 23.5 µM (active)”.

With `Nc1ccc(C(=O)NCC(=O)O)cc1`, the Potency entry is “inactive”.

Consider `FC(F)(F)C(F)(F)C(F)(F)C(F)(F)C(F)(F)C(F)(F)C(F)(F)C(F)(F)Br`, for which the Potency entry is “inactive”.

Turning to `CCN(CC)CCOC(=O)C1(c2ccccc2)CCCC1`, the Potency entry was “inactive”.

In the case of `Clc1cccc(C(c2ccc3nc[nH]c3c2)n2ccnc2)c1` (stereo not drawn), the Potency entry is “inactive”.

Take `CCCCCCCCCCC[C@@H](C[C@@H]1OC(=O)[C@H]1CCCCCC)OC(=O)[C@H](CC(C)C)NC=O`: the Potency result is “inactive”.

As to `CCN1CCN(C(=O)N[C@@H](C(=O)N[C@@H]2C(=O)N3C(C(=O)O)=C(CSc4nnnn4C)CS[C@H]23)c2ccc(O)cc2)C(=O)C1=O`, the Potency entry was “inactive”.

With `CC[C@H](c1ccc(O)cc1)[C@@H](CC)c1ccc(O)cc1`, the Potency was 8.41 µM (active).

As to `O=c1[nH]c(=O)n([C@H]2C[C@H](O)[C@@H](CO)O2)cc1F`, the Potency is 8.4 nM (active) and 46.8 nM (active).

In the case of `CCC1Nc2cc(Cl)c(S(N)(=O)=O)cc2S(=O)(=O)N1` (stereo not drawn), the Potency entry was “inactive”.

For the molecule `CCOC(=O)[C@H](CCc1ccccc1)N[C@@H](C)C(=O)N1[C@H](C(=O)O)C[C@@H]2CCC[C@@H]21`, the Potency result was “inactive”.

Consider `CCOc1cc(OCC)c(C(=O)CCC(=O)O)cc1OCC`, for which the Potency result was “inactive”.

For the molecule `CCCCC(CC)COC(=O)c1ccc(N(C)C)cc1` (stereo not drawn), the Potency entry was “inactive”.

Take `C[C@H]1O[C@@H](O[C@H]2CC[C@@]3(C)[C@H](CC[C@@H]4[C@@H]3C[C@@H](O)[C@]3(C)[C@@H](C5=CC(=O)OC5)CC[C@]43O)C2)C[C@H](O)[C@@H]1O[C@H]1C[C@H](O)[C@H](O[C@H]2C[C@H](O)[C@H](O[C@@H]3O[C@H](CO)[C@@H](O)[C@H](O)[C@H]3O)[C@@H](C)O2)[C@@H](C)O1`: the Potency was 0.0944 µM (active).

`NS(=O)(=O)c1cc2c(cc1Cl)NC(CC1CCCC1)NS2(=O)=O` (stereo not drawn): the Potency result is “inactive”.

Regarding `C#C[C@]1(O)CC[C@H]2[C@@H]3[C@H](C)CC4=C(CCC(=O)C4)[C@H]3CC[C@@]21C`, the Potency is 21.1 µM (active).

A further test has as its target Glutathione peroxidase 1 (Homo sapiens) (UniProt P07203). The experiment in a line: Primary qHTS Assay for Inhibitors of Recombinant Selenoprotein Glutathione Peroxidase 1 (GPX1) (AID 1845191). Note: nearly all actives have a fitted effect of over 65% in size. The conditions noted are these: recombinant GPX1, GR-coupled NADPH fluorescence, 15 min; series mostly up to 48.8 µM. In short, it runs like this: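 NADPH consumption tracked by fluorescence at 340/450 nm between t=0 and t=15 min, room temperature. Final mix: 10 nM GPX1, 100 nM glutathione reductase, 1 mM GSH, 0.5 mM NADPH, 0.5 mM cumene hydroperoxide, 0.01% BSA; 30 min compound–enzyme preincubation.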
Take `C[N+]1(CC2COC(c3ccccc3)(C3CCCCC3)O2)CCCCC1` (stereo not drawn): the Potency result is “inactive”.

As to `CNCCc1ccccn1`, the Potency entry is “inactive”.

With `CN(Cc1ccc(C(C)(C)C)cc1)Cc1cccc2ccccc12`, the Potency result was “inactive”.

As to `CC(C)[C@@H]1CC[C@@H](C)CC1=O`, the Potency entry was “inactive”.

Take `NC(=O)C1(N2CCCCC2)CCN(CCCC(=O)c2ccc(F)cc2)CC1`: the Potency entry is “inactive”.

For the molecule `O[C@@H](c1cc(C(F)(F)F)nc2c(C(F)(F)F)cccc12)[C@H]1CCCCN1`, the Potency entry is “inactive”.

In the case of `CN(C)CCOC(=O)C(c1ccccc1)C1(O)CCCC1` (stereo not drawn), the Potency entry is “inactive”.

In the case of `Nc1nc(Cl)nc2c1ncn2[C@@H]1O[C@H](CO)[C@@H](O)[C@@H]1F`, the Potency result was “inactive”.

Regarding `C[C@@]12C(=O)OC(=O)[C@]1(C)C1CCC2O1`, the Potency entry was “inactive”.

Turning to `CC(CNC1CCCCC1)OC(=O)c1ccccc1` (stereo not drawn), the Potency entry was “inactive”.

As for `OC1C(O)C(O)C(O)C(O)C1O` (stereo not drawn), the Potency result was “inactive”.

For the molecule `O=S(=O)(O)c1ccc(O)cc1`, the Potency entry is “inactive”.

Consider `Nc1nc(-c2ccccc2)c(Br)c(=O)[nH]1`, for which the Potency result is “inactive”.

Regarding `CC(=O)OCC(=O)[C@H]1CC[C@H]2[C@@H]3CCC4=CC(=O)CC[C@]4(C)[C@H]3CC[C@]12C`, the Potency entry was “inactive”.

For `CCCCC(CC)COC(=O)/C=C/c1ccc(OC)cc1` (stereo not drawn), the Potency result was “inactive”.

As for `CCCCCCCCCCCCCCCCO`, the Potency result is “inactive”.

Take `Cc1ccc(-c2ncc(Cl)cc2-c2ccc(S(C)(=O)=O)cc2)cn1`: the Potency result was “inactive”.

In the case of `COc1ccc(CN(CCN(C)C)c2ncccn2)cc1`, the Potency entry is “inactive”.

As to `CC(=O)Nc1ccc(OC(=O)c2ccccc2OC(C)=O)cc1`, the Potency entry is “inactive”.

As to `NS(=O)(=O)c1ccc(Cl)c(S(N)(=O)=O)c1`, the Potency result is “inactive”.

Take `COc1cc([C@H]2Oc3cc([C@H]4Oc5cc(O)cc(O)c5C(=O)[C@@H]4O)ccc3O[C@@H]2CO)ccc1O`: the Potency entry was “inactive”.

In the case of `Nc1ccc(C(=O)NCC(=O)O)cc1`, the Potency entry is “inactive”.

In the case of `FC(F)(F)C(F)(F)C(F)(F)C(F)(F)C(F)(F)C(F)(F)C(F)(F)C(F)(F)Br`, the Potency entry is “inactive”.

Regarding `CCN(CC)CCOC(=O)C1(c2ccccc2)CCCC1`, the Potency entry is “inactive”.

`Clc1cccc(C(c2ccc3nc[nH]c3c2)n2ccnc2)c1` (stereo not drawn): the Potency result is “inactive”.

Consider `CCN1CCN(C(=O)N[C@@H](C(=O)N[C@@H]2C(=O)N3C(C(=O)O)=C(CSc4nnnn4C)CS[C@H]23)c2ccc(O)cc2)C(=O)C1=O`, for which the Potency was 11.4 µM (active).

Take `CC[C@H](c1ccc(O)cc1)[C@@H](CC)c1ccc(O)cc1`: the Potency result was “inactive”.

On to `O=c1[nH]c(=O)n([C@H]2C[C@H](O)[C@@H](CO)O2)cc1F`, for which the Potency result was “inactive”.

For the molecule `CCC1Nc2cc(Cl)c(S(N)(=O)=O)cc2S(=O)(=O)N1` (stereo not drawn), the Potency result was “inactive”.

Consider `CCOC(=O)[C@H](CCc1ccccc1)N[C@@H](C)C(=O)N1[C@H](C(=O)O)C[C@@H]2CCC[C@@H]21`, for which the Potency entry is “inactive”.

Turning to `CCOc1cc(OCC)c(C(=O)CCC(=O)O)cc1OCC`, the Potency entry is “inactive”.

In the case of `CCCCC(CC)COC(=O)c1ccc(N(C)C)cc1` (stereo not drawn), the Potency result was “inactive”.

Consider `C[C@H]1O[C@@H](O[C@H]2CC[C@@]3(C)[C@H](CC[C@@H]4[C@@H]3C[C@@H](O)[C@]3(C)[C@@H](C5=CC(=O)OC5)CC[C@]43O)C2)C[C@H](O)[C@@H]1O[C@H]1C[C@H](O)[C@H](O[C@H]2C[C@H](O)[C@H](O[C@@H]3O[C@H](CO)[C@@H](O)[C@H](O)[C@H]3O)[C@@H](C)O2)[C@@H](C)O1`, for which the Potency entry is “inactive”.

As for `NS(=O)(=O)c1cc2c(cc1Cl)NC(CC1CCCC1)NS2(=O)=O` (stereo not drawn), the Potency entry is “inactive”.

Turning to `C#C[C@]1(O)CC[C@H]2[C@@H]3[C@H](C)CC4=C(CCC(=O)C4)[C@H]3CC[C@@]21C`, the Potency result was “inactive”.
